# Screens as filed in PubChem BioAssay.
# Rab9 prom act: Rab9 promoter activation; Huh7 Rab9 promoter-luciferase reporter, luminescence, 24 h; Potency, µM (series often up to 9.22 µM), most hits filed as activators; 320,000 compounds, 2.8% hits; also: nearly all actives have a fitted effect of over 60% in size
#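 Quantitative HTS format; Huh7 Rab9-luciferase reporter cells (1500/well) receive compound 2 h post-plating, incubate 24 h at 37 °C, then get luciferase reagent for 10 min before luminescence reading.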
# ELG1 DNA repair: ELG1-dependent DNA repair inhibition | HEK293T ELG1-luciferase reporter, luminescence, 16 h; DNA damage induced by 5-fluorouridine | Potency, µM (top dose mostly 46.1 µM), most hits filed as inhibitors | 330,000 compounds, 2.3% hits | AID 504467; also: nearly all actives have a fitted effect of over 55% in size
#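 HEK293T cells expressing luciferase-tagged ELG1 (2,000/well) received 5-Fluorouridine plus compound or DMSO for 16 hr at 37 °C. Luciferase was read by ONE-Glo luminescence after 30 min at room temperature.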
# ELG1 genotox: genotoxicity induction in ELG1-luciferase HEK293T cells; HEK293T ELG1-luciferase reporter, luminescence, 16 h; Potency, µM (series often up to 46 µM), hits mostly activators; 330,000 compounds, 1.3% hits; also: nearly all actives have a fitted effect of over 60% in size
#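 DMSO vehicle served as control against compound-treated ELG1-luciferase HEK293T cells; exposure lasted 16 hr at 37 °C and 5% CO2, followed by ONE-Glo luminescence detection after 30 min.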
# SMN2 splice up: increases expression of the SMN2 splice variant | HEK293 SMN2-luciferase splicing reporter, luminescence, 30-36 h | 210,000 compounds, 2.8% hits | Potency, µM (titrated, usually from 46.1 µM), usual class: activators; also: nearly all actives have a fitted effect of over 55% in size
#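 qHTS luciferase splicing reporter: luminescence rises when SMN2 exon 7 is included in transfected HEK293 cells. Compound exposure lasted 30-36 h at 37C, with 4.5 mM final sodium butyrate as control, followed by a ONE-Glo read.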
# NPC1 prom act: activates the NPC1 promoter. 320,000 compounds, 2.4% hits. Potency, µM (top dose mostly 9.22 µM), most hits filed as activators. Huh7 NPC1 promoter luciferase reporter, 24 h; also: nearly all actives have a fitted effect of over 60% in size
#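 Compounds in DMSO were transferred onto Huh7 NPC1-luciferase reporter cells pre-incubated 2 h; after 24 h at 37 °C, Amplite reagent was dispensed and luminescence recorded 10 min later.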
# FLuc modulator: counter-screen for miR-21 project: firefly luciferase inhibitors or activators; purified FLuc, Km substrates, luminescence inhibition; Potency, µM (highest dose often 57.5 µM), usual class: inhibitors; 360,000 compounds, 6.9% hits; also: nearly all actives have a fitted effect of over 55% in size
# Target sequence (P08659 whole entry, looked up): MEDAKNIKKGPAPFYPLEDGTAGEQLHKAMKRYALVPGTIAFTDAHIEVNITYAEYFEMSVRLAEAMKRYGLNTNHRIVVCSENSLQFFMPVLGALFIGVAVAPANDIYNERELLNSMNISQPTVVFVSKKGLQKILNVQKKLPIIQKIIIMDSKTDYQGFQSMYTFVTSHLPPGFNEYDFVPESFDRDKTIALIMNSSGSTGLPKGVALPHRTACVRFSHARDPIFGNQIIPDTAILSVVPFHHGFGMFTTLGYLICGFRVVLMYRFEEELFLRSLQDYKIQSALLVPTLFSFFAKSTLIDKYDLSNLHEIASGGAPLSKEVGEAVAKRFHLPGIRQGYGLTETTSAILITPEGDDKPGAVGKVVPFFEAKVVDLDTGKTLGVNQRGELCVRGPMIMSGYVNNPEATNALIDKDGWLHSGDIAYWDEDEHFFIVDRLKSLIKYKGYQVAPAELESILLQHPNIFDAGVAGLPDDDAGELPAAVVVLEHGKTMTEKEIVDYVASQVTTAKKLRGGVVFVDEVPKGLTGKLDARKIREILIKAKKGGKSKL
#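 Purified P. pyralis luciferase (10nM final) with 10uM D-luciferin and 10uM ATP (Km levels) in 50mM Tris acetate pH 7.5, 10mM Mg acetate, 0.01% Tween-20, 0.05% BSA; qHTS 6-point titration, ~60 µM downward; luminescence read.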
# Numbers stand for hits; . = inactive; ? = inconclusive; / = not tested or not shown; [ ] = dose if it differs, or a comment. Most compounds without a hit are left out; they make up all but 9.2% or so of the library. Calls follow the shape of the dose curve; as a rule, active = well fitted curve in the direction sought with a large enough effect; inconclusive = small, poorly fitted or top-dose-only effect, or another doubt; inactive = no such curve, though single readings can be large; an effect the other way counts as inactive or inconclusive.
SMILES,Rab9 prom act,ELG1 DNA repair,ELG1 genotox,SMN2 splice up,NPC1 prom act,FLuc modulator
Cn1c(CN2CCN(S(C)(=O)=O)CC2)nc2cc([N+](=O)[O-])ccc21,.,.,.,/,.,.
COc1ccc(/C=C2\C(=O)NC(=S)N2C(=O)c2ccc(F)cc2)cc1,.,.,.,.,.,12µM
CC(C)(C)OC(=O)N1CCc2nc(N3CCN(c4ncccn4)CC3)ncc2C1,/,/,/,.,/,.
Cc1ccccc1NC(=O)n1ncc2cc(Cl)ccc21,.,?,.,/,.,21µM
Cc1ccc(Nc2nnc(SCC(=O)NC3CC3)s2)cc1,.,?,.,/,.,7.6µM
O=C(N/N=C/c1cccnc1)c1cc(-c2cccs2)nc2ccccc12,.,?,.,.,.,24µM
Cc1cc(Br)cc(C)c1NC(=O)c1cnc2ccccn2c1=O,/,/,/,.,/,.
COc1cc(OC)cc(C(=O)N2CCN(C(=O)COc3ccccc3)CC2)c1,/,/,/,.,/,.
CC(=O)c1cc(-c2ccccc2)n(CCC(=O)NCc2ccc(C)cc2)c1C,/,/,/,/,/,.
O=[N+]([O-])c1cc(-c2nnc(Nc3ccc(O)cc3)c3ccccc23)ccc1N1CCOCC1,.,18.4µM,.,.,.,.
O=C(CSc1nc(-c2ccccc2)no1)N1CCN(c2ccccc2F)CC1,/,/,/,/,/,.
COc1ccc(C(=O)Nc2cc3c4c(c2)CC(=O)N4CCC3)c(OC)c1,?,?,?,/,?,15.1µM
COc1ccc(C(=O)Nc2ccc3oc(Cc4ccc(Cl)cc4)nc3c2)cc1OC,.,20.6µM,.,.,.,.
Brc1ccc(-c2nnc(-c3ccc4c(c3)OCO4)o2)o1,1µM,?,?,11µM,2µM,1.7µM
COc1ccc(/C=C/C(=O)c2cc(Cl)cc(Cl)c2O)c(OC)c1,.,.,.,/,.,?
CCOc1ccccc1NC(=O)C(NCCN(C)C)c1ccccc1 (centres undefined),.,.,.,.,.,.
COc1ccc(N2CCN(c3ncccc3-c3nc(-c4ccccc4C)no3)CC2)cc1,/,/,/,/,/,15µM
CCN(CC)CCN(C(=O)c1cc2c(ccc3ccccc32)oc1=O)c1nc2cc3c(cc2s1)OCCO3,.,?,18.3µM,/,.,.
Cc1occc1C(=O)N/N=C/C(Br)=C\c1ccccc1,0.891µM,?,?,/,2.51µM,2.13µM
COc1ccccc1C(=O)Nc1ccnn1C1CCN(CCCc2ccccc2)CC1,.,.,.,/,.,.
O=S(=O)(Nc1ccc2ccccc2n1)c1ccc2c(c1)CCO2,.,.,.,/,.,.
COCCN(C(=O)CSc1nnc(-c2ccccc2F)o1)c1c(N)n(CC(C)C)c(=O)[nH]c1=O,.,.,.,/,.,.
Cc1c(C)n(CCCN(C)C)c2ncnc(NCc3ccccc3)c12,.,.,.,/,.,.
COc1ccc(Nc2nc(-c3ccccc3)nc3ccccc23)cc1S(=O)(=O)N1CCOCC1,.,8.2µM,.,/,.,.
CC(C)(C)C(=O)Nc1ccc(-c2nc3ccc(NC(=O)C(C)(C)C)cc3[nH]2)cc1,/,/,/,?,/,1.9µM
SMILES,Rab9 prom act,ELG1 DNA repair,ELG1 genotox,SMN2 splice up,NPC1 prom act,FLuc modulator
Cc1oc2c(C)c3oc(=O)c(CC(=O)N4CCCCC4)c(C)c3cc2c1C,/,/,/,.,/,.
Cc1ccc2[nH]c(C)c(CCNC(=O)C3CCCCC3C(=O)OCC(F)(F)F)c2c1 (centres undefined),.,.,.,.[1.84 µM],.,.
O=c1n(-c2ccc(Br)cc2)cnn1-c1ncccc1[N+](=O)[O-],2µM,?,?,13µM,?,17µM
COc1cc(CNC(=O)c2ccc(Cn3nc(C)c(Cl)c3C)o2)cc(OC)c1,.,18µM,.,.,.,.
Cc1ccsc1CN(C)CC(=O)Nc1ccccc1C(=O)NC1CC1,/,.,.,/,/,/
COc1ccccc1N1CCN(C2CCCN(C(=O)c3cccc(-c4ccco4)c3)C2)CC1 (centres undefined),.,23.1µM,.,/,.,.
